Out of some 310,000 compounds screened, about 14,000 (4.5%) showed an effect of 50% or more. Effects have a minus sign here. The list comes from a sample in which strong results are over-represented; it also holds similar structures and randomly drawn compounds.
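Also: peak tail current of the secondary pulse compared with the same well before compound.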

Sequence of human ether-à-go-go-related gene (hERG) potassium channel (Q12809 whole entry, looked up): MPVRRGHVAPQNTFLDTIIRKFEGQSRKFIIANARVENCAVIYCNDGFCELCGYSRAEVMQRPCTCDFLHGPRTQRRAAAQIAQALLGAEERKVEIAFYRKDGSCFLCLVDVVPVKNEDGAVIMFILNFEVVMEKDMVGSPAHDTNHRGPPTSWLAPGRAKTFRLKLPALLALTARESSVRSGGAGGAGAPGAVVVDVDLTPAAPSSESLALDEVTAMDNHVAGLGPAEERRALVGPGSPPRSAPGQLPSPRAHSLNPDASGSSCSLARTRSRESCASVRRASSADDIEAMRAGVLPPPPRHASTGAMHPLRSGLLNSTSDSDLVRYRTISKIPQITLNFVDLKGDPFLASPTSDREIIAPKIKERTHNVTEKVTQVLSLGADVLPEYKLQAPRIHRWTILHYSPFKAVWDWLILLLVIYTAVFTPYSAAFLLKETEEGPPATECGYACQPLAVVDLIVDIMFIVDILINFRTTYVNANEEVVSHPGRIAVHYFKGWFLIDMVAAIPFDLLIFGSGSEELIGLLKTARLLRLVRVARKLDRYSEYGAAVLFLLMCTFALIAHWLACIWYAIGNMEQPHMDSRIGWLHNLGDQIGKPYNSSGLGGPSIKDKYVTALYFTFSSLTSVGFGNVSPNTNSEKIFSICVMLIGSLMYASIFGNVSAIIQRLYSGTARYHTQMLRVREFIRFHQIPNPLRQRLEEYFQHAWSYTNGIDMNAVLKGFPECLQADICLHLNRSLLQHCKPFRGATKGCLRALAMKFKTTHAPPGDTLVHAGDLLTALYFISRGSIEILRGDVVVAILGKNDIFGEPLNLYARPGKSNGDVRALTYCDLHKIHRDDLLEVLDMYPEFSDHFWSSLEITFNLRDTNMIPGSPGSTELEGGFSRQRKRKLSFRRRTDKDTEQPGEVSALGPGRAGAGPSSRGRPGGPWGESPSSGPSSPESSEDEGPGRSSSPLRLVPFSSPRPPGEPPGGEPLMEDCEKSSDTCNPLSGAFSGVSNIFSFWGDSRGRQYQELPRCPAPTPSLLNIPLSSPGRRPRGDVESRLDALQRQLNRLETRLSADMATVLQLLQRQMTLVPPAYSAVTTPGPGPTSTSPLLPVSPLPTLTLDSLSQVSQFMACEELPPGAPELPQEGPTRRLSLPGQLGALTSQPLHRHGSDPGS

The assay has as its target human ether-à-go-go-related gene (hERG) potassium channel (human, UniProt Q12809). The assay can be described thus: primary screen, population patch clamp on CHO cells stably expressing hERG; higher = less effect of the substance.
Turning to `CCC(C)CCN1C(N(C)C)=NC[C@@H]1Cc1ccccc1` (stereo partly shown), the “hERG current change (%, negative = inhibition) at 10uM” value was -22.5%.
Consider `C#CCOCCOCCOCCNc1nc(N2CCN(C(=O)C([C@@H](C)CC)n3cc(C(N)Cc4ccc(O)cc4)nn3)CC2)nc(N2CCN(C(=O)[C@H](CCC(=O)O)n3cc(C(N)[C@H](C)CC)nn3)CC2)n1.Cl` (stereo partly shown), for which the “hERG current change (%, negative = inhibition) at 10uM” value is given as 4.5%.
The value for `CCOc1ccccc1C(=O)N1CCC(n2nnc3cc(C(F)(F)F)ccc32)CC1` was -60%; that for `Cc1cccn2c(=O)c3cc(C(=O)NCc4ccco4)c(=N)n(C(C)C)c3nc12` was -77.6%; that for `COc1ccc(OC)c(S(=O)(=O)N2CCC(C(=O)NCc3ccncc3)CC2)c1` was 16.4%.
In the case of `Cc1cc(C)cc(N(CC(=O)Nc2ccc(Br)cc2)S(=O)(=O)c2c(C)[nH]c(=O)[nH]c2=O)c1` it was -76.4%; in that of `CCn1c(C)nnc1SCC(=O)Nc1ccc(Cl)cc1`, 10.3%.
In the case of `CC1(C(=O)OCC(=O)Nc2cccc(S(=O)(=O)NC3=NCCCCC3)c2)CC1(Cl)Cl` (stereo not shown) it was 10.7%.
For the molecule `Cc1cc(C)nc(N2CCC(C(=O)NCc3ccccc3)CC2)n1`, the “hERG current change (%, negative = inhibition) at 10uM” value was 3.44%.
The value for `CCN(CC)S(=O)(=O)c1ccc2nc(CCl)[nH]c2c1` was -16.7%.
In the case of `CCOC(=O)Cc1csc(SCC(=O)c2c(N)n(CC(C)C)c(=O)n(C)c2=O)n1` it was -2.23%; in that of `CCn1cc(C(=O)N2CCN(c3ccccn3)CC2)c(=O)c2cc(S(=O)(=O)N(C)C3CCCCC3)ccc21`, -63.1%.
The value for `CC1CCN(C(=O)CN(C2CCCCC2)S(C)(=O)=O)CC1` was 1.15%; that for `Cc1ccc(-c2nc3cnccn3c2Nc2ccc3c(c2)OCO3)cc1` was -25.7%; that for `O=C(C1CCCN(S(=O)(=O)c2ccc(Br)s2)C1)N1CCN(c2ccccc2)CC1` (stereo not shown) was -63.8%.
`O=c1[nH]c(=O)n(-c2cccc(F)c2)c(O)c1/C=C1\C=Nc2ccccc21`: the “hERG current change (%, negative = inhibition) at 10uM” value is reported as 14%.
Take `CC1(OC(=O)C2CCCC2)C(=O)C=C2C=C(c3ccsc3)N(C3CC3)C=C2C1=O` (stereo not shown): the “hERG current change (%, negative = inhibition) at 10uM” value is given as 16.5%.
`O=S(=O)(c1ccc(NC(=S)N/N=C/c2c3ccccc3cc3ccccc23)cc1)N1CCOCC1`: the “hERG current change (%, negative = inhibition) at 10uM” value came out at 8.09%.
The value for `C=C1c2cc(C)ccc2NC(=O)N1c1ccccc1` was 2.71%; that for `O=C(CSc1nnc(NC(=O)C2CC2)s1)Nc1ccc(F)cc1` was 12.5%.
The value for `O=C(CC1Sc2ccccc2NC1=O)OCc1cc(=O)oc2cc(O)ccc12` (stereo not shown) was -51.7%.
The value for `COc1cccc(-c2cc(C(F)(F)F)nc(-n3ccc([N+](=O)[O-])n3)n2)c1` was -6.33%; that for `Cc1cc(C)nc(N(C#N)Cc2ccc(Br)cc2)n1` was 4.33%.
Turning to `COc1ccc(Br)c(C(=O)N2CCN(S(=O)(=O)/C=C/c3ccccc3)CC2)c1`, the “hERG current change (%, negative = inhibition) at 10uM” value is reported as -58.8%.
`O=C(CSc1nc2c(c(=O)n1-c1ccccc1)SCC2)N1CCOCC1`: the “hERG current change (%, negative = inhibition) at 10uM” value is listed as 5.25%.
The value for `COc1ccc(CN2CCC(Oc3ccc(C(=O)N4CCCCC4)cc3)CC2)cc1C` was -45.7%.
The value for `Cc1ccc(NC(=O)COc2ccc(Br)cc2C)cc1` was 0.803%; that for `COc1ccc(-c2cn(-c3ccc(Br)cc3)c3[n+]2CCS3)cc1.[Br-]` was -66.7%.
The value for `CCOc1ccc2nc(NCCNC(=O)C(C)(C)C)c(C)cc2c1` was -46.1%.
Consider `CCOC(=O)N1CCC(N2CCCC(CO)(Cc3cccc(OC)c3)C2)CC1` (stereo not shown), for which the “hERG current change (%, negative = inhibition) at 10uM” value is on record as -51.7%.
As for `CN(C)CCCN(C(=O)c1ccc(S(=O)(=O)N(C)C2CCCCC2)cc1)c1nc2ccc(F)cc2s1.Cl`, the “hERG current change (%, negative = inhibition) at 10uM” value is reported as -71.9%.
With `CN1C(=O)C(CC(=O)Nc2ccc(F)cc2)N(NC(=O)c2cccc(F)c2)C1=S` (stereo not shown), the “hERG current change (%, negative = inhibition) at 10uM” value is -3.79%.
In the case of `CC(=O)c1ccc(N2CCN(C(=O)c3ccco3)C(C)C2)c(F)c1` (stereo not shown) it was -49.9%; in that of `CC(=O)c1c(C)[nH]c(C(=O)COC(=O)c2ccc3c(=O)n4c(nc3c2)CCC4)c1C`, -0.297%; in that of `C=CCNc1nc(NCCN2CCOCC2)nc(OC)n1`, -4.89%.
In the case of `Nc1nc(Sc2c([N+](=O)[O-])cc(C(F)(F)F)cc2[N+](=O)[O-])n[nH]1` it was 3.04%; in that of `CN1CCN(NC(=O)c2cc(S(=O)(=O)Nc3ccc(Cl)cc3)ccc2Cl)CC1.Cl`, 5.84%.
Turning to `CCOc1ccc(NC(=O)COC(=O)c2c(OC)cccc2OC)cc1`, the “hERG current change (%, negative = inhibition) at 10uM” value was -1.27%.
In the case of `CCN(C(=O)c1cccs1)c1nc(-c2ccc(OC)cc2)cs1` it was 23.1%.
Turning to `O=C(/C=C/c1cccc([N+](=O)[O-])c1)NCc1ccco1`, the “hERG current change (%, negative = inhibition) at 10uM” value worked out at -33%.
Take `CNC(=O)/C(=C/c1ccc2c(c1)OCO2)NC(=O)c1ccc(Br)cc1`: the “hERG current change (%, negative = inhibition) at 10uM” value was -63.4%.
In the case of `O=C(Sc1ccc(Cl)cc1)c1cccc(Cn2cc(C(F)(F)F)ccc2=O)c1` it was 18.6%; in that of `Cc1cc(OCCCn2ccnc2)cc(C(C)C)c1`, -14.4%.
On to `Cc1cccc(NC(=O)CCc2c(C)nn(-c3ccc(N4CCOCC4)nn3)c2C)c1`, for which the “hERG current change (%, negative = inhibition) at 10uM” value is given as 3.98%.
The value for `Oc1c(Cl)cc(Cl)cc1C=Nc1ccc2c(c1)OCCO2` was 21.2%; that for `C/C(CCc1ccco1)=N/NC(=O)CCC(=O)Nc1ccc(Br)cc1` was 10.2%.

Values taken from PMC4336329 (PLoS ONE, 2015).
